Results filed as inconclusive are left out. The source made the active and inactive calls. Calls follow the shape of the dose curve; as a rule, active = well fitted inhibition curve with a large enough effect; inconclusive = small, poorly fitted or top-dose-only effect; inactive = flat fitted curve, though single readings scatter.
Assay: Secondary Assay for lipid storage modulators: Cytotoxcity for probe SAR round 2
Source text: NIH Molecular Libraries Probe Production Centers Network [MLPCN] NIH Chemical Genomics Center [NCGC] MLPCN Grant: 1 R03 MH085686-01 Assay Submitter (PI): Beller, Mathias; Max-Planck-Institut fur Biophysikalische Chemie, Germany. NCGC Assay Overview: Storing lipids as a reservoir for energy or the anabolism of elementary metabolites is a common feature of probably all cells and is conserved from bacteria to humans. The universal cellular lipid storage organelle is the so-called lipid storage droplet (LD). Although ubiquitous, LDs share a simple structure composed of a hydrophobic core that harbors the storage lipids, which is shielded by a droplet-specific phospholipid monolayer to which proteins are attached. The current model of LD biogenesis involves an incorporation of the lipid core into the membrane leaflets of the endoplasmic reticulum (ER) followed by a subsequent budding-like maturation of a LD, which ultimately pinches off. Once released, LD volume can increase by localized lipogenesis or fusion of existing droplet. Storage lipids are re-mobilized enzymatically by lipase activity. […]
Assay Protocol Summary: Cytotoxcity assay was performed with embryonic Drosophila S3 cells (Bloomington Drosophila Genomics Resource Center [DGRC]). […] Luminescence was detected on the Perkin Elmer ViewLux.

Compound: CCC/C=C/C/C=C/C=C/C=N/NN=O
- outcome: inactive

Source: PubChem BioAssay AID504433 (National Center for Advancing Translational Sciences (NCATS), 2011)
